Assay [1] is described as follows: Validation qHTS assay for inhibitors of Activation Induced Cytidine Deaminase (AID): UDG Counterscreen signal (AID 1347427). In a few lines: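 Fluorescence at 560 nm excitation, 665 nm emission reports UDG signal after 250 mM NaOH (2x) addition and 30 min. Enzymes (AID 1 uM, UDG 2 U/mL, at 4/3x) preincubated 10 min with compound, then 4 h with 4x 250 nM DJC20/DJC23 substrate at room temperature.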

Assay [2] concerns the target Single-stranded DNA cytosine deaminase (Homo sapiens) (UniProt Q9GZX7). Put plainly: Validation qHTS assay for inhibitors of Activation Induced Cytidine Deaminase (AID): AID signal (AID 1347429). In a few lines:
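Compounds (final up to 114 uM) preincubated with AID plus UDG; 250 nM DJC20/DJC23 substrate mix (4x stock) added, 4 hr at room temperature, then NaOH, 30 min. Read 1 fluorescence at 540 nm excitation, 590 nm emission.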

Assay [3] is described as follows: Primary qHTS for inhibitors of La Crosse Virus (LACV) - induced cell death in SH-SY5Y cells (AID 1508616). Also: potency is read from the fitted curve at half-maximal effect. The gist of the method: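 Rescue of virus-induced death was read as ATPLite luminescence after 6 days at 37C, scaled between DMSO wells with LACV and without virus. Cells were SH-SY5Y, 6000/well, infected at 0.01 MOI after compound addition.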
Assay [4] is described as follows: Confirmatory qHTS for VERO E6 Cytotoxicity Assay: Counterscreen for SARS-CoV-2 CPE Assay (AID 1508605; calls by dose curve; also: series mostly up to about 20 µM; nearly all actives have a fitted effect of over 60% in size).
The nature of assay [5]: qHTS to identify inhibitors of the type 1 interferon - major histocompatibility complex class I in skeletal muscle: primary screen against the NCATS Mechanism Interrogation Plate v5.0 (MIPE) Libary (AID 1347411). Also: nearly all actives have a fitted effect of over 65% in size. The gist of the method:
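Luminescence from CRISPR HiBit-tagged endogenous HLA-B in human myoblasts reported MHC class I level after 24 h of IFN-beta (4 ng/ml) plus compound. Compounds ran as 11-point 1:3 series, top 46 uM final.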
(In general: Quantitative high-throughput screening tests each substance at several concentrations.)

The target in assay [6] is Calcium and integrin-binding protein 1 (Homo sapiens) (UniProt Q99828). The experiment in a line: Primary qHTS for Identification of Calcium Integrin Binding Protein 1 (CIB1) Competitor (AID 1508620).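 Also: GST tagged CIB1 binding a fluorescein labelled alphaIIb integrin peptide tracer; top concentration of the series differs between compounds.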 The gist of the method:
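Fluorescence polarization competition: CIB1-GST (1 uM final) preincubated with compound 15 min at room temperature, then FITC-labeled alphaIIb peptide (100 nM final) added for another 15 min. Polarization read at Ex 480/Em 540.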

Assay [7] is described as follows: qHTS for inhibitors of adenylyl cyclases using a fission yeast platform: a pilot screen against the NCATS LOPAC library (AID 1347410). The gist of the method: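 Inhibition of GNAS-stimulated AC9 activity in S. pombe was inferred from derepression of a PKA-repressed fbp1-GFP reporter, measured as cytometric fluorescence after 18 h at 30C with compounds at up to 57 µM.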

Assay [8] concerns the target Calcium and integrin-binding protein 1 (Homo sapiens) (UniProt Q99828). Put plainly: Validation qHTS for Identification of Calcium Integrin Binding protein 1 (CIB1) Competitor (AID 1508618). In a few lines:
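Displacement of FITC-alphaIIb peptide (100 nM) from CIB1-GST (1 uM) is monitored by polarization in quantitative HTS format; buffer carries 5 mM CaCl2 and 125 mM NaCl at pH 7.4, incubations are at room temperature.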

Assay [9] is described as follows: Counterscreen qHTS for small molecule stabilizers of the endoplasmic reticulum resident proteome: GLuc-NoTag assay (AID 1508627). Also: series mostly up to about 76 µM. The gist of the method:
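Secreted GLuc lacking the SERCaMP modification is measured in SH-SY5Y cells exposed to compound for 19 h and then to thapsigargin (100 nM, 4 h) to deplete ER calcium; hits retested at 11 concentrations, up to 76.6 uM.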

SMILES strings stand for the structures. Results filed as inconclusive are left out. Entries that show only a call come without a potency. Calls of active or inactive are those of the source. Unless noted, calls follow the shape of the dose curve; as a rule, active = well fitted curve in the direction sought with a large enough effect; inconclusive = small, poorly fitted or top-dose-only effect, or another doubt; inactive = no such curve, though single readings can be large; an effect the other way counts as inactive or inconclusive.

Sequence of Single-stranded DNA cytosine deaminase (Homo sapiens) (Q9GZX7 whole entry, looked up): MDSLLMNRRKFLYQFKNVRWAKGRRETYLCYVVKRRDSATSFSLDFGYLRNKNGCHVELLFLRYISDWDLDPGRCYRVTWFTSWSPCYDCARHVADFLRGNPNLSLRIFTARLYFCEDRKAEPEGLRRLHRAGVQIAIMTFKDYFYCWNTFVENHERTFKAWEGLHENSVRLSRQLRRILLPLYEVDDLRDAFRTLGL
Sequence of Calcium and integrin-binding protein 1 (Homo sapiens) (Q99828 whole entry, looked up): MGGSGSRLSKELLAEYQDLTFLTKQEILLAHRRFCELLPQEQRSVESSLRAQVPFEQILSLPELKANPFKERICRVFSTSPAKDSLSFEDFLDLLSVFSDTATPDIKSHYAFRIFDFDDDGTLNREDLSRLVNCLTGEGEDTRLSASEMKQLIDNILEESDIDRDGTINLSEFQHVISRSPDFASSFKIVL

Turning to `C/C(O)=C(\C#N)C(=O)Nc1cc(Br)ccc1Br`, the Potency entry in assay [1], in assay [2] and in [3] was “inactive” each time.

Take `C[C@@H]1[C@@H]2Cc3ccc(O)cc3[C@@]1(C)CCN2CC1CC1`: the Potency result in [1], in assay [2] and in assay [3] was “inactive” in each case.

As to `O=c1c2ccccc2[se]n1-c1ccccc1`, the Potency result in assay [2] and in assay [3] was “inactive” each time. Besides, in [4], the outcome was inactive.

For `C[C@@H]1O[C@H](C[N+](C)(C)C)CS1`, the Potency entry in [1], in assay [2] and in assay [3] was “inactive” throughout.

On to `COc1ccc2c(c1)c(CCN1CCOCC1)c(C)n2C(=O)c1cccc(Cl)c1Cl`, for which the Potency entry in assay [1], in assay [2] and in assay [3] was “inactive” throughout.

Take `CC1=C2C[C@H]3[C@@H](CC=C4C[C@@H](O)CC[C@@]43C)[C@@H]2CC[C@]12O[C@@H]1C[C@H](C)CN[C@H]1[C@H]2C`: the compound was called inactive in assay [5]. The Potency result in assay [6] was “inactive”.

Take `C[C@]12Cc3cn4c(nc3C=C1CCC1C2CC[C@@]2(C)[C@H]1CC[C@@]2(O)C#N)nc1ccccc14` (some centres undefined): the compound was called inactive in assay [7]. The Potency entry in assay [2], in [3] and in [8] was “inactive” in each case.

For `COc1cc(CC(C)N)c(OC)cc1I` (centres undefined), the Potency result in [2] and in assay [3] was “inactive” each time.

For the compound `C=CCN(C1=NCCN1)c1c(Cl)cccc1Cl`, the Potency result in [1], in [2] and in assay [3] was “inactive” in each case.

With `C[C@]12CC[C@H]3[C@@H](CC[C@@]45O[C@@H]4C(O)=C(C#N)C[C@]35C)[C@@H]1CC[C@@H]2O`, in assay [5], the compound was called inactive.

As to `CCCN(CCC)CCc1c[nH]c2ccc(C(N)=O)cc12`, the Potency entry in assay [2] and in assay [3] was “inactive” throughout.

On to `CN1CCc2cc(O)cc3c2[C@H]1Cc1ccc(O)c(O)c1-3`, for which the Potency result in assay [1], in [2] and in [8] was “inactive” in each case. Moreover, the Potency in assay [3] was 3.98 µM (active).

For `CC(C)[C@@]1(NC(=O)[C@@H]2C[C@@H]3c4cccc5[nH]cc(c45)C[C@H]3N(C)C2)O[C@@]2(O)[C@@H]3CCCN3C(=O)[C@H](Cc3ccccc3)N2C1=O`, the Potency entry in assay [2] and in [3] was “inactive” each time. Further, the call in assay [9] was inactive.

For `CCCCCCC(C)(C)c1ccc([C@@H]2C[C@H](O)CC[C@H]2CCCO)c(O)c1`, the Potency entry in assay [1], in assay [2] and in assay [3] was “inactive” in each case.

Consider `CCOc1ccccc1-n1c(C(C)N2CCN(C(=O)COc3ccc(Cl)cc3)CC2)nc2ccccc2c1=O` (centres undefined), for which the compound was classed as inactive in assay [5]. The Potency result in assay [6] was “inactive”.

Turning to `C[Se]C[C@H](N)C(=O)O`, the Potency entry in assay [2] and in assay [3] was “inactive” throughout.

On to `O=C1CC[C@@]2(O)C3Cc4ccc(O)c5c4C2(CCN3CC2CC2)[C@H]1O5` (some centres undefined), for which the compound was classed as inactive in assay [7]. Also, the Potency result in assay [3] and in assay [8] was “inactive” throughout.

For the compound `O=[N+]([O-])c1ccc2nc(N3CCNCC3)ccc2c1`, the compound was classed as inactive in assay [7] and in assay [9]. Moreover, the Potency result in assay [1], in assay [2] and in assay [8] was “inactive” throughout.

With `CCN(CCCl)Cc1ccccc1Br`, in [2], the Potency result was “inactive”. The Potency in [3] was 2.82 µM (active).

In the case of `C=CCN1CCc2cccc3c2[C@H]1Cc1ccc(O)c(O)c1-3`, the Potency entry in [2] was “inactive”.

On to `CCCn1c(C)c(C(=O)c2ccc3ccccc3c2)c2ccccc21`, for which the Potency entry in assay [2] and in assay [3] was “inactive” throughout.

Turning to `O=C(O)c1cc[c]([Hg][Cl])cc1`, the Potency result in [1], in assay [2] and in assay [3] was “inactive” throughout. Moreover, the result in [9] was inactive.

With `CN(N=O)c1cc(O)ccc1O`, the Potency result in assay [1] and in assay [2] was “inactive” in each case.

In the case of `COc1ccc2c(c1)[C@@]13CCCC[C@H]1[C@@H](C2)NCC3`, the Potency entry in assay [1] and in assay [2] was “inactive” each time.

In the case of `Ic1ccccc1CNC1C2CCN(CC2)C1C(c1ccccc1)c1ccccc1` (centres undefined), the outcome in [7] was inactive. In addition, the Potency entry in assay [2] was “inactive”.

On to `N[C@@H](CCl)C(=O)O`, for which the Potency entry in assay [1], in [2] and in [3] was “inactive” throughout.

The record behind these values is PubChem BioAssay (NCATS).
